{
  "source": "PubChem BioAssay (NCATS)",
  "note": "The source made the active and inactive calls. Calls come from the whole dose curve; as a rule, active = well fitted curve in the direction sought with a large enough effect; inconclusive = small, poorly fitted or top-dose-only effect, or another doubt; inactive = no such curve, though single readings can be large or run the other way.",
  "data": [
    {"molecular_target": "alpha-glucosidase (Oryza sativa, rice) (UniProt Q653V4)", "assay": "Counterscreen for Glucocerebrosidase Inhibitors: qHTS Assay for Rice alpha-Glucosidase at pH 5.0 (AID 997)", "details": "rice alpha-glucosidase enzyme activity; series mostly up to 76.9 µM", "description": "NIH Chemical Genomics Center [NCGC]\nNIH Molecular Libraries Screening Centers Network [MLSCN]\nPI Name: Zheng, Wei [NIH]\nAlpha-glucosidase is responsible for hydrolysis of terminal, non-reducing 1,4-linked alpha-D-glucose residues with release of alpha-D-glucose. It is a lysosomal hydrolase that is required for the degradation of a small percentage (1-3%) of cellular glycogen in human. Deficiency of this enzyme results in glycogen-storage disease type II (GSDII), also referred to as Pompe disease, an autosomal recessive disorder. Structurally normal glycogen is accumulated in lysosomes and cytoplasm in affected patients, primarily in muscle tissues. Excessive glycogen storage within lysosomes may interrupt normal functioning of other organelles and leads to cellular injury. In turn, this leads to enlargement and dysfunction of the entire organ involved (eg, cardiomyopathy and muscle weakness).\nIt has reported that the improper folding and trafficking of alpha-glucosidase resulted from the genetic mutations may account for a significant number of Prope patients. […] We optimized this alpha-glucosidase assay in 1536-well plate format for identifying the novel small molecule inhibitors with the structures other than the sugar analogs in order to develop the new pharmacological chaperones.\nNCGC Assay Protocol Summary:\nThis is a fluorogenic enzyme assay with 4-methylumbelliferyl-alpha-D-pyranoside as the substrate and rice alpha-glucosidase as the enzyme preparation. Upon the hydrolysis of this fluorogenic substrate, the resulting product, 1. 4-methyllumbelliferone, can be excited at 365 nm and emits at 440 nm which can be detected by a standard fluorescence plate reader. Data were normalized to the controls for basal activity (without enzyme) and 100% activity (with enzyme). In the AC50 values were determined from concentration-response data modeled with the standard Hill equation.\nAssay buffer: 50 mM citric acid, 0.005% Tween-20, pH 5.0. (pH 5.0 is an optimal condition for this enzyme assay)\n1536-well assay protocol for the human alpha-glucosidase:\n(1) Add 2 ul/well of enzyme (4 nM final)\n(2) Add 23 nL compounds in DMSO solution. The final titration was 0.7 nM to 77 uM.\n(3) Add 1 ul of substrate (400 uM final)\n(4) Incubate at room temperature for 20 min.\n(5) Add 2 ul stop solution (1M NaOH and 1M Glycine mixture, pH 10)\n(6) Detect the assay plate in a ViewLux plate reader (PerkinElmer) with Ex=365 nm and Em=440nm.\nKeywords: Alpha-glucosidase, Prope Disease, pharmacological chaperone, chaperone therapy, high throughput screening, alpha-glucosidase inhibitor, MLSMR, MLSCN, NIH Roadmap, qHTS and NCGC", "values": [
      {"smiles": "CCN1CCc2nc(N)oc2CC1", "outcome": "inactive"},
      {"smiles": "CC(=O)Oc1cc(C(C)C)c(OCCN(C)C)cc1C", "outcome": "inactive"},
      {"smiles": "CCC(=O)c1ccc2c(c1)N(CCCN(C)C)c1ccccc1S2", "outcome": "inactive"},
      {"smiles": "C(=C\\c1ccccc1)/CN1CCN(C(c2ccccc2)c2ccccc2)CC1", "outcome": "inactive"},
      {"smiles": "C[C@]12C=CC(=O)C=C1CC[C@H]1[C@@H]3C[C@@H](O)[C@](O)(C(=O)CO)[C@@]3(C)C[C@H](O)[C@@]12F", "outcome": "inactive"},
      {"smiles": "Brc1c(NC2=NCCN2)ccc2nccnc12", "outcome": "inactive"},
      {"smiles": "Nc1ncn([C@@H]2O[C@H](CO)[C@@H](O)[C@H]2O)c(=O)n1", "outcome": "inactive"},
      {"smiles": "N[C@@H](COP(=O)(O)O)C(=O)O", "outcome": "inactive"},
      {"smiles": "C[C@H](CS)C(=O)N1CCC[C@H]1C(=O)O", "outcome": "inactive"},
      {"smiles": "CN(C)C(=O)Oc1ccc[n+](C)c1", "outcome": "inactive"},
      {"smiles": "OCCN1CCN(CCCN2c3ccccc3C=Cc3ccccc32)CC1", "outcome": "inactive"},
      {"smiles": "c1cc(CN2CCCCC2)cc(OCCCNc2nc3ccccc3s2)c1", "outcome": "inactive"},
      {"smiles": "NCCCNCCSP(=O)(O)O", "outcome": "inactive"},
      {"smiles": "Cc1nc2ccccn2c(=O)c1CCN1CCC(C(=O)c2ccc(F)cc2)CC1", "outcome": "inactive"},
      {"smiles": "C[n+]1cc2c3c(ccc2c2ccc4cc5c(cc4c21)OCO5)OCO3", "outcome": "inactive"},
      {"smiles": "CCCCNC(=O)NS(=O)(=O)c1ccc(C)cc1", "outcome": "inactive"},
      {"smiles": "c1cnc(N2CCN(Cc3ccc4c(c3)OCO4)CC2)nc1", "outcome": "inactive"},
      {"smiles": "O=C1NCN(c2ccccc2)C12CCN(CCCC(c1ccc(F)cc1)c1ccc(F)cc1)CC2", "outcome": "inactive"},
      {"smiles": "O=C(O)CP(=O)(O)O", "outcome": "inactive"},
      {"smiles": "O=C(CCCN1CCC(O)(c2cccc(C(F)(F)F)c2)CC1)c1ccc(F)cc1", "outcome": "inactive"},
      {"smiles": "CN(C(=O)CCCOc1ccc2[nH]c(=O)ccc2c1)C1CCCCC1", "outcome": "inactive"},
      {"smiles": "CCN(CC)CCNC(=O)c1cc(S(C)(=O)=O)ccc1OC", "outcome": "inactive"},
      {"smiles": "CCOC(=O)c1cnc2c(cnn2CC)c1NN=C(C)C", "outcome": "inactive"},
      {"smiles": "CN(C)CCOC(=O)COc1ccc(Cl)cc1", "outcome": "inactive"},
      {"smiles": "C[N+](C)(C)CCOC(=O)CCC(=O)OCC[N+](C)(C)C", "outcome": "inactive"},
      {"smiles": "C#CCN(C)CCCOc1ccc(Cl)cc1Cl", "outcome": "inactive"},
      {"smiles": "CCc1c(C)[nH]c2c1C(=O)C(CN1CCOCC1)CC2", "note": "(stereo not given)", "outcome": "inactive"},
      {"smiles": "CCN(CC)CC(=O)Nc1c(C)cccc1C", "outcome": "inactive"},
      {"smiles": "Cc1ccc(=O)n(-c2ccccc2)c1", "outcome": "inactive"},
      {"smiles": "CN1CCN(C2=Nc3ccccc3Oc3ccc(Cl)cc32)CC1", "outcome": "inactive"},
      {"smiles": "CN=C(NC#N)NCCSCc1nc[nH]c1C", "outcome": "inactive"},
      {"smiles": "CC(=O)Nc1nnc(S(N)(=O)=O)s1", "outcome": "inactive"},
      {"smiles": "CN(C)CCN(Cc1cccs1)c1ccccn1", "outcome": "inactive"},
      {"smiles": "COCC(=O)O[C@]1(CCN(C)CCCc2nc3ccccc3[nH]2)CCc2cc(F)ccc2[C@@H]1C(C)C", "outcome": "inactive"},
      {"smiles": "COc1cc(C(=O)OCCCN2CCCN(CCCOC(=O)c3cc(OC)c(OC)c(OC)c3)CC2)cc(OC)c1OC", "outcome": "inactive"},
      {"smiles": "CN(C)C(=O)Oc1cccc([N+](C)(C)C)c1", "outcome": "inactive"},
      {"smiles": "CC(C)NNC(=O)c1ccncc1", "outcome": "inactive"},
      {"smiles": "O=C(CCNNC(=O)c1ccncc1)NCc1ccccc1", "outcome": "inactive"},
      {"smiles": "CCCN(CCC)CCc1cccc2c1CC(=O)N2", "outcome": "inactive"},
      {"smiles": "O=C(O)CN(CCOCCOCCN(CC(=O)O)CC(=O)O)CC(=O)O", "outcome": "inactive"}
    ]}
  ]
}
